# Assay results from PubChem BioAssay (NCI).
# This is part of a sample that, as a whole, favours compounds with a hit. Of some 79,000 tested, about 15% had one in any assay. Values without a mark were called inactive. The source made the active and inactive calls. No stated cut-off is given here; in the data, active means growth inhibition above about 70%; inactive means the rest.
# How the values were obtained:
# [1] = NCI Yeast Anticancer Drug Screen. Data for the rad52 strain (AID 147);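 further: 0% = growth of vehicle-treated control cultures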; conditions: S. cerevisiae rad52 mutant growth inhibition, stronger effect = higher value
# In short: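 Screen used a yeast mutant impaired in DNA repair. After compound exposure, growth was measured. Values reflect inhibition compared with vehicle-treated cells.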
# [2] = NCI Yeast Anticancer Drug Screen. Data for the wt1 strain (AID 149);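 further: 0% = growth of vehicle-treated wt1 cultures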; conditions: S. cerevisiae wt1 strain (SPY 50644) growth inhibition, stronger effect = higher value
# In short: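 Each compound is tested on wt1 yeast and the loss of growth versus vehicle gives the inhibition value.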
# [3] = NCI Yeast Anticancer Drug Screen. Data for the rad50EPP+ strain (AID 151);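 further: 0% = growth of vehicle-treated control cultures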; conditions: S. cerevisiae rad50 mutant strain, stronger effect = higher value
# In short: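 Exposing the rad50EPP+ strain to each compound, growth was compared with vehicle-only cultures to give inhibition.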
# [4] = NCI Yeast Anticancer Drug Screen. Data for the mgt1 strain (AID 153); conditions: S. cerevisiae mgt1 mutant growth inhibition, stronger effect = higher value
# In short: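 Genetically defined yeast (mgt1) treated with compound; inhibition of growth expressed against vehicle-treated controls.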
# [5] = NCI Yeast Anticancer Drug Screen. Data for the rad50 strain (AID 155);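 further: 0% = growth of vehicle-only cultures of the same strain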; conditions: S. cerevisiae rad50 strain growth inhibition, stronger effect = higher value
# In short: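 Vehicle-treated cultures provide the reference for the growth inhibition reported for compound-exposed, repair-deficient yeast.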
# [6] = NCI Yeast Anticancer Drug Screen. Data for the mec2-1 strain (AID 157); conditions: S. cerevisiae mec2-1 strain, stronger effect = higher value
# In short: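 Readout is yeast growth inhibition, normalised to vehicle-treated controls, in the mec2-1 strain exposed to compound.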
# [7] = NCI Yeast Anticancer Drug Screen. Data for the rad14 strain (AID 159);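 further: 0% = growth of vehicle-treated control cultures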; conditions: S. cerevisiae rad14 strain growth inhibition, stronger effect = higher value
# In short: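 Inhibition of growth is reported for a repair-deficient yeast mutant following compound treatment, calculated relative to cultures that received vehicle.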
# [8] = NCI Yeast Anticancer Drug Screen. Data for the sgs1 mgt1 strain (AID 161);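 further: 0% = growth of cultures given vehicle only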; conditions: S. cerevisiae sgs1 mgt1 strain, stronger effect = higher value
# In short: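 Yeast cells carrying a defined DNA-repair defect were exposed to test compounds. Growth inhibition was measured relative to vehicle-treated controls.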
# [9] = NCI Yeast Anticancer Drug Screen. Data for the CLN2oe strain (AID 163);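 further: 0% = growth of vehicle-only control cultures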; conditions: S. cerevisiae CLN2oe strain, stronger effect = higher value
# In short: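 Values reflect how much compound exposure reduced yeast growth, referenced to vehicle-exposed cells. Assay organism is a strain with a defined genetic change affecting cell-cycle control.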
# [10] = NCI Yeast Anticancer Drug Screen. Data for the cln2 rad14 strain (AID 165);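 further: 0% = growth equal to vehicle treated cultures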; conditions: S. cerevisiae cln2 rad14 strain, stronger effect = higher value
# In short: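 Relative to vehicle controls, growth inhibition of compound-treated cln2 rad14 yeast was recorded.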
# [11] = NCI Yeast Anticancer Drug Screen. Data for the bub3 strain (AID 167); conditions: S. cerevisiae bub3 mutant strain, stronger effect = higher value
# In short: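 Mutant yeast screening strain plus compound; vehicle-treated cultures serve as the 0% inhibition reference.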
# [12] = NCI Yeast Anticancer Drug Screen. Data for the wt2 strain (AID 169); conditions: S. cerevisiae wt2 strain growth inhibition, stronger effect = higher value
# In short: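 Values express reduction in yeast growth under compound treatment, referenced to vehicle-treated cells.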
# [13] = NCI Yeast Anticancer Drug Screen. Data for the mlh1 strain (AID 171);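 further: 0% = growth of vehicle-treated control cultures of the same strain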; conditions: S. cerevisiae mlh1 strain growth inhibition, stronger effect = higher value
# In short: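 Steps: expose the defined-mutant yeast strain to compound; expose a parallel culture to vehicle; measure growth; express compound effect as inhibition relative to the vehicle culture.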
# [14] = NCI Yeast Anticancer Drug Screen. Data for the rad18 strain (AID 177); conditions: S. cerevisiae rad18 mutant growth inhibition, stronger effect = higher value
# In short: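 A genetically defined yeast mutant impaired in DNA damage repair was treated with test compounds, then its growth was measured against cultures receiving vehicle alone.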
# [15] = NCI Yeast Anticancer Drug Screen. Data for the mlh1 rad18 strain (AID 175); conditions: S. cerevisiae mlh1 rad18 strain growth inhibition, stronger effect = higher value
# In short: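 Test agents were incubated with a yeast strain of defined genotype (DNA damage repair defect). Inhibition of growth was derived by comparison with vehicle-exposed cultures.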
# [16] = at 5.0 µM (retest, dose inferred, filed as 0.5)
# [17] = at 50.0 µM (retest, dose inferred, filed as 5.0)
smiles,measurement,setting,value
CCCCCCCCCCCCCCCCCCNC,growth inhibition,[1]; at 1.2 µM,15%
same,growth inhibition,[1]; at 3.7 µM,-4%
same,growth inhibition,[1]; at 11.0 µM,0%
same,growth inhibition,[1]; at 33.0 µM,14%
same,growth inhibition,[1]; at 100.0 µM,95% (active)
same,growth inhibition,[2]; at 1.2 µM,5%
same,growth inhibition,[2]; at 3.7 µM,17%
same,growth inhibition,[2]; at 11.0 µM,12%
same,growth inhibition,[2]; at 33.0 µM,15%
same,growth inhibition,[2]; at 100.0 µM,86% (active)
same,growth inhibition,[3]; at 1.2 µM,14%
same,growth inhibition,[3]; at 3.7 µM,10%
same,growth inhibition,[3]; at 11.0 µM,8%
same,growth inhibition,[3]; at 33.0 µM,48%
same,growth inhibition,[3]; at 100.0 µM,89% (active)
same,growth inhibition,[4]; at 1.2 µM,17%
same,growth inhibition,[4]; at 3.7 µM,25%
same,growth inhibition,[4]; at 11.0 µM,21%
same,growth inhibition,[4]; at 33.0 µM,26%
same,growth inhibition,[4]; at 100.0 µM,96% (active)
same,growth inhibition,[5]; at 1.2 µM,-10%
same,growth inhibition,[5]; at 3.7 µM,1%
same,growth inhibition,[5]; [16],34%
same,growth inhibition,[5]; at 11.0 µM,-2%
same,growth inhibition,[5]; at 33.0 µM,17%
same,growth inhibition,[5]; [17],90% (active)
same,growth inhibition,[5]; at 50.0 µM,68.5%
same,growth inhibition,[5]; at 100.0 µM,87% (active)
same,growth inhibition,[6]; at 1.2 µM,14%
same,growth inhibition,[6]; at 3.7 µM,3%
same,growth inhibition,[6]; [16],50%
same,growth inhibition,[6]; at 11.0 µM,-3%
same,growth inhibition,[6]; at 33.0 µM,18%
same,growth inhibition,[6]; [17],95% (active)
same,growth inhibition,[6]; at 50.0 µM,69%
same,growth inhibition,[6]; at 100.0 µM,96% (active)
same,growth inhibition,[7]; at 1.2 µM,-22%
same,growth inhibition,[7]; at 3.7 µM,-16%
same,growth inhibition,[7]; at 11.0 µM,-16%
same,growth inhibition,[7]; at 33.0 µM,-9%
same,growth inhibition,[7]; at 100.0 µM,75% (active)
same,growth inhibition,[8]; [16],-6%
same,growth inhibition,[8]; [17],97% (active)
same,growth inhibition,[8]; at 50.0 µM,81.2% (active)
same,growth inhibition,[9]; at 1.2 µM,13%
same,growth inhibition,[9]; at 3.7 µM,19%
same,growth inhibition,[9]; at 11.0 µM,2%
same,growth inhibition,[9]; at 33.0 µM,-4%
same,growth inhibition,[9]; at 100.0 µM,77% (active)
same,growth inhibition,[10]; [16],32%
same,growth inhibition,[10]; [17],92% (active)
same,growth inhibition,[10]; at 50.0 µM,8.1%
same,growth inhibition,[11]; at 1.2 µM,12%
same,growth inhibition,[11]; at 3.7 µM,15%
same,growth inhibition,[11]; [16],50%
same,growth inhibition,[11]; at 11.0 µM,32%
same,growth inhibition,[11]; at 33.0 µM,20%
same,growth inhibition,[11]; [17],96% (active)
same,growth inhibition,[11]; at 50.0 µM,87.1% (active)
same,growth inhibition,[11]; at 100.0 µM,94% (active)
same,growth inhibition,[12]; at 1.2 µM,-35%
same,growth inhibition,[12]; at 3.7 µM,-17%
same,growth inhibition,[12]; at 11.0 µM,-40%
same,growth inhibition,[12]; at 33.0 µM,-24%
same,growth inhibition,[12]; at 100.0 µM,82% (active)
same,growth inhibition,[13]; at 1.2 µM,-26%
same,growth inhibition,[13]; at 3.7 µM,-10%
same,growth inhibition,[13]; at 11.0 µM,-8%
same,growth inhibition,[13]; at 33.0 µM,-40%
same,growth inhibition,[13]; at 100.0 µM,70% (active)
same,growth inhibition,[14]; at 1.2 µM,17%
same,growth inhibition,[14]; at 3.7 µM,7%
same,growth inhibition,[14]; at 11.0 µM,7%
same,growth inhibition,[14]; at 33.0 µM,18%
same,growth inhibition,[14]; at 100.0 µM,88% (active)
CN1c2ccc(Cl)cc2C(=O)NC1c1ccc([N+](=O)[O-])s1 (stereo not drawn),growth inhibition,[1]; at 1.2 µM,27%
same,growth inhibition,[1]; at 3.7 µM,30%
same,growth inhibition,[1]; at 11.0 µM,65%
same,growth inhibition,[1]; at 33.0 µM,97% (active)
same,growth inhibition,[1]; at 100.0 µM,97% (active)
same,growth inhibition,[2]; at 1.2 µM,5%
same,growth inhibition,[2]; at 3.7 µM,1%
same,growth inhibition,[2]; at 11.0 µM,17%
same,growth inhibition,[2]; at 33.0 µM,92% (active)
same,growth inhibition,[2]; at 100.0 µM,96% (active)
same,growth inhibition,[3]; at 1.2 µM,0%
same,growth inhibition,[3]; at 3.7 µM,-4%
same,growth inhibition,[3]; at 11.0 µM,18%
same,growth inhibition,[3]; at 33.0 µM,61%
same,growth inhibition,[3]; at 100.0 µM,67%
same,growth inhibition,[4]; at 1.2 µM,-5%
same,growth inhibition,[4]; at 3.7 µM,8%
same,growth inhibition,[4]; at 11.0 µM,23%
same,growth inhibition,[4]; at 33.0 µM,97% (active)
same,growth inhibition,[4]; at 100.0 µM,96% (active)
same,growth inhibition,[5]; at 1.2 µM,20%
same,growth inhibition,[5]; at 3.7 µM,39%
same,growth inhibition,[5]; [16],9%
same,growth inhibition,[5]; at 11.0 µM,72% (active)
same,growth inhibition,[5]; at 33.0 µM,97% (active)
same,growth inhibition,[5]; [17],95% (active)
same,growth inhibition,[5]; at 50.0 µM,91.3% (active)
same,growth inhibition,[5]; at 100.0 µM,96% (active)
same,growth inhibition,[6]; at 1.2 µM,-7%
same,growth inhibition,[6]; at 3.7 µM,-52%
same,growth inhibition,[6]; [16],19%
same,growth inhibition,[6]; at 11.0 µM,14%
same,growth inhibition,[6]; at 33.0 µM,93% (active)
same,growth inhibition,[6]; [17],95% (active)
same,growth inhibition,[6]; at 50.0 µM,93.2% (active)
same,growth inhibition,[6]; at 100.0 µM,96% (active)
same,growth inhibition,[7]; at 1.2 µM,-8%
same,growth inhibition,[7]; at 3.7 µM,-3%
same,growth inhibition,[7]; at 11.0 µM,71% (active)
same,growth inhibition,[7]; at 33.0 µM,96% (active)
same,growth inhibition,[7]; at 100.0 µM,97% (active)
same,growth inhibition,[8]; [16],-10%
same,growth inhibition,[8]; [17],94% (active)
same,growth inhibition,[8]; at 50.0 µM,93.8% (active)
same,growth inhibition,[9]; at 1.2 µM,4%
same,growth inhibition,[9]; at 3.7 µM,-2%
same,growth inhibition,[9]; at 11.0 µM,-3%
same,growth inhibition,[9]; at 33.0 µM,92% (active)
same,growth inhibition,[9]; at 100.0 µM,97% (active)
same,growth inhibition,[10]; [16],37%
same,growth inhibition,[10]; [17],96% (active)
same,growth inhibition,[10]; at 50.0 µM,91% (active)
same,growth inhibition,[11]; at 1.2 µM,0%
same,growth inhibition,[11]; at 3.7 µM,2%
same,growth inhibition,[11]; [16],-1%
same,growth inhibition,[11]; at 11.0 µM,11%
same,growth inhibition,[11]; at 33.0 µM,93% (active)
same,growth inhibition,[11]; [17],97% (active)
same,growth inhibition,[11]; at 50.0 µM,92.4% (active)
same,growth inhibition,[11]; at 100.0 µM,97% (active)
same,growth inhibition,[12]; at 1.2 µM,7%
same,growth inhibition,[12]; at 3.7 µM,4%
same,growth inhibition,[12]; at 11.0 µM,42%
same,growth inhibition,[12]; at 33.0 µM,97% (active)
same,growth inhibition,[12]; at 100.0 µM,97% (active)
same,growth inhibition,[13]; at 1.2 µM,13%
same,growth inhibition,[13]; at 3.7 µM,14%
same,growth inhibition,[13]; at 11.0 µM,51%
same,growth inhibition,[13]; at 33.0 µM,96% (active)
same,growth inhibition,[13]; at 100.0 µM,97% (active)
same,growth inhibition,[15]; [16],2%
same,growth inhibition,[15]; [17],98% (active)
same,growth inhibition,[15]; at 50.0 µM,92.8% (active)
same,growth inhibition,[14]; at 1.2 µM,3%
same,growth inhibition,[14]; at 3.7 µM,25%
same,growth inhibition,[14]; at 11.0 µM,81% (active)
same,growth inhibition,[14]; at 33.0 µM,96% (active)
same,growth inhibition,[14]; at 100.0 µM,97% (active)
